Compound activity: PubChem, National Center for Advancing Translational Sciences (NCATS)
Hits are enriched below; roughly 21% of the tested compounds scored in any of these assays.
Pf growth 96h – Primary qHTS for delayed death inhibitors of the malarial parasite plastid, 96 hour incubation; P. falciparum luciferase reporter growth, 96 h; Potency, µM (series often up to 28.7 µM), usual class: inhibitors; hit rate 6.9% among 320,000
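96 h incubation, 37 C, 5% CO2, of luciferase-reporter P. falciparum-infected RBCs (2% hematocrit, 0.05% parasitemia final) with test compounds; endpoint luminescence.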
Shiga toxin inh – A qHTS for Small Molecule Inhibitors of Shiga Toxin. Vero cells, Shiga toxin protein synthesis inhibition reporter. hit rate 9.2% among 290,000. inhibition, % at 38.7 µM; in the data active = inhibition mostly above about 28%, no sharp cut-off; inactive = mostly below about 43%
CHX counter – Cycloheximide Counterscreen for Small Molecule Inhibitors of Shiga Toxin; AID 2314, 2010; max response, %; hit rate 12% among 300,000; cell reporter, cycloheximide protein synthesis inhibition counterscreen; in the data active = max response mostly above about 13%, no sharp cut-off; inactive = mostly below about 14%; also: read at 38.3 µM for the half of the compounds with a filed dose
Pf growth 48h – Primary qHTS for delayed death inhibitors of the malarial parasite plastid, 48 hour incubation. AID 504832, 2011. hit rate 5.9% among 310,000. Potency, µM (series often up to 28.7 µM), actives largely listed as inhibitors. P. falciparum luciferase growth in erythrocytes, 48 h
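Luciferase-expressing P. falciparum in infected erythrocytes (2% hematocrit, 0.1% parasitemia final) in RPMI 1640/0.5% Albumax were exposed to compound for 48 hours at 37 C, 5% CO2; growth read as luminescence.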
NS1 function inh – qHTS Assay for Inhibitors of Influenza NS1 Protein Function; Potency, µM (highest dose often 46.1 µM); hit rate 0.4% among 270,000; calls by dose curve; also: actives are rising curves; nearly all actives have a fitted effect of over 50% in size
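Growth recovery, yeast-based: influenza A NS1 expressed in S. cerevisiae causes slow growth, and suppressors are detected by OD600. The parent strain without NS1 is used as positive control.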
Each line names hits and unclear results; the compound was inactive in the other large screens. Unless noted, calls follow the shape of the dose curve; as a rule, active = well fitted inhibition curve with a large enough effect; inconclusive = small, poorly fitted or top-dose-only effect, or another doubt; inactive = no such curve, though single readings can be large or run the other way.

O=C1CC(N2CCOCC2)=NN1c1ccc([N+](=O)[O-])cc1	Pf growth 96h inconclusive, CHX counter 18, Pf growth 48h inconclusive
C/C(=N\NC(=O)C(C)Oc1ccc([N+](=O)[O-])cc1)c1ccccn1 (stereo not given)	Pf growth 96h 2.1µM, Pf growth 48h inconclusive
N#Cc1ccc(OCC(=O)Nc2nc(-c3cccnc3)cs2)cc1	Pf growth 96h inconclusive, Pf growth 48h 11.7µM (no result: Shiga toxin inh, CHX counter, NS1 function inh)
COC(=O)c1ccccc1C(=O)N1CCCC(CCC(=O)NCc2ccc(F)c(F)c2)C1 (stereo not given)	Shiga toxin inh 93, CHX counter 41
CSC1=NCCN1C(=O)c1c(-c2c(F)cccc2Cl)noc1C	none
CC(C)CCNC(=O)c1cnn2c(C(F)(F)F)cc(-c3ccco3)nc12	Pf growth 96h 9.28µM, Pf growth 48h inconclusive
Cc1ccc(S(=O)(=O)Cn2nnnc2CN2CCOCC2)cc1	none
O=C(Nc1ccc(Br)cn1)c1coc(=O)c(Br)c1	Shiga toxin inh 49, CHX counter 45
O=C1C(=O)N(c2ccccn2)C(c2cccc(F)c2)/C1=C(/O)c1ccccc1 (stereo not given)	none (no result: Pf growth 48h)
O=C(NC1CCc2ccccc21)c1cc(COc2cncc(Cl)c2)on1 (stereo not given)	Shiga toxin inh 67, CHX counter 57, Pf growth 48h inconclusive
CCO[C@@H]1OC(C(=O)N2CCN(C)CC2)=C[C@H](c2csc3ccccc23)[C@H]1CCCO	Pf growth 96h inconclusive, Pf growth 48h inconclusive
COC(=O)CCCC(=O)N1CCCC(CCC(=O)NCc2ccc(F)c(F)c2)C1 (stereo not given)	Pf growth 48h 8.3µM
CN1CCN(C(=O)Cn2ncc3c([nH]c4ccccc43)c2=O)CC1	Pf growth 96h inconclusive
COc1ccc(NC(C)=O)cc1CNC(=O)COc1c(C)c(C)cc(C)c1C	Pf growth 48h inconclusive
COc1cc(C(CCN2CCCC2)c2c(OC)cc(OC)c3c(C)cc(=O)oc23)cc(OC)c1OC (stereo not given)	Pf growth 96h 9.3µM, Pf growth 48h 7.4µM
CC(C)(C)C1CCc2onc(C(=O)Nc3cccnc3)c2C1 (stereo not given)	Pf growth 48h inconclusive
COc1cc(-c2cc(=O)c3c(O)cc(O)cc3o2)ccc1O	Pf growth 96h 13µM, Shiga toxin inh 39, CHX counter 37, Pf growth 48h inconclusive
CC(C)n1nnc2c(=O)oc3ccccc3c21	none
N#CC(C#N)=C(N)CSc1cccc[n+]1[O-]	Pf growth 96h 12µM, Pf growth 48h 5.2µM (no result: NS1 function inh)
O=C(NCc1ccco1)C1CCCN(c2ncnc3c2nc2n3CCCCC2)C1 (stereo not given)	Pf growth 48h inconclusive
Cc1nnc(SCC(=O)Nc2nsc(-c3ccc(C(C)(C)C)cc3)n2)s1	Pf growth 96h inconclusive, CHX counter 23 (no result: Pf growth 48h)
C=C1CCN([C@H](C(=O)NCc2ccco2)C(C)C)S(=O)(=O)c2ccccc21	none
Cn1c(CNC(=O)CNC(=O)c2ccc(F)cc2)cc(=O)n(C)c1=O	Pf growth 96h inconclusive
CC(=O)Nc1ccc2nc(SCC(=O)N3CCOCC3)sc2c1	none (no result: NS1 function inh)
CC(=O)Nc1ccc(S(=O)(=O)N2CCN(C(=O)N3CCOCC3)CC2)cc1	Pf growth 96h inconclusive
CC(C)[C@@H](C(=O)N[C@@H](C(=O)O)c1ccccc1)N1C(=O)N2CCc3c([nH]c4ccccc34)[C@@]2(C)C1=O	NS1 function inh inconclusive
O=C(CSCc1ccccc1)N1CCN(c2ccc(F)cc2)CC1	CHX counter 45.4
Cc1ccc2c(c1)N(C(=O)CCC(=O)NCCCN1CCOCC1)CCO2	none
COc1cc(/C=N/N=C2/NC(=O)C(Cc3ccc(F)cc3)S2)ccc1O (stereo not given)	Pf growth 96h inconclusive, Shiga toxin inh 84, CHX counter 34 (no result: NS1 function inh)
CN(Cc1ccccc1)C(=O)c1ccc(NC(=O)Cc2cccc(NC(=O)C3CCCN(C(=O)C4CCCC4)C3)c2)cc1 (stereo not given)	Pf growth 48h 11.7µM (no result: Shiga toxin inh, CHX counter, NS1 function inh)
NC(=O)c1sc2nc(-c3cccs3)ccc2c1N	Shiga toxin inh 64, CHX counter 49
FC(F)(F)C1=CC(c2ccc(Cl)cc2)=NCCN1	Pf growth 96h 2.62µM, Pf growth 48h inconclusive
CCc1ccc(N2C(=O)C3C4C=CC(CC4)C3C2=O)cc1 (stereo not given)	Shiga toxin inh 48, Pf growth 48h inconclusive
CC(=O)C1=C(C)NC(SCC(=O)c2ccc(-c3ccccc3)cc2)=C(C#N)C1c1cccnc1 (stereo not given)	Pf growth 96h inconclusive, Pf growth 48h inconclusive
Cc1ccccc1CN1CCN(CC(=O)NCc2ccccc2)C1=O	none
CCOc1ccc(N2CC(C(=O)Nc3ccc4c(c3)OCO4)CC2=O)cc1 (stereo not given)	none (no result: NS1 function inh)
COC(=O)c1ccc(COC(=O)[C@@H]2CC(O)CN2S(=O)(=O)c2ccccc2[N+](=O)[O-])cc1 (stereo not given in full)	none (no result: Shiga toxin inh, CHX counter, NS1 function inh)
COCCCN1C(=O)c2ccc(C(=O)Nc3ccc(C)cc3C)cc2C1=O	none
O=C(CN1CCCCC1)NCC1(c2ccccc2)CCCC1	none
Cc1ccc(C2=NC(=O)/C(=C/c3cc(O)c(O)c(Br)c3)S2)cc1	Pf growth 48h 10µM (no result: NS1 function inh)
COc1ccc(O)c(/C=N/Nc2nc(Nc3ccccc3)nc(-n3nc(C)cc3C)n2)c1	Pf growth 96h 2.08µM, Pf growth 48h 1.85µM
Cc1sc(NC(=O)Cn2[nH]c(=O)c3ccccc3c2=O)nc1-c1ccccc1	Pf growth 96h 12µM, Pf growth 48h inconclusive, NS1 function inh inconclusive
Cc1nnc(NC(=O)CSc2nnc(CNC(=O)c3ccc(S(=O)(=O)N(C)C)cc3)o2)s1	none
O=C(NC1CCOc2ccccc21)C1CCCC1 (stereo not given)	none
CCN(CC)S(=O)(=O)c1ccc(N2CCCC2)c(NS(=O)(=O)c2ccc(F)cc2)c1	Pf growth 96h inconclusive, Pf growth 48h inconclusive
COc1cc(C(=O)N/N=C/c2ccc(OC(=O)c3ccccc3)c(OC)c2)ccc1O	Pf growth 96h 9.28µM
CCOC(=O)CSc1nc(C)c(C(C)=O)cc1C#N	Pf growth 96h inconclusive, Shiga toxin inh 100.2, CHX counter 17.8, Pf growth 48h inconclusive
O=C(CSc1nnc(CNc2ccc(F)cc2)n1CC1CCCO1)N1CCOCC1 (stereo not given)	none
COc1ccc(OC)c(NC(=O)Nc2ccc3c(c2)CCC3)c1	Shiga toxin inh 28, CHX counter 19
COCCn1c(SCC(=O)N2CCCCC2)nc2c([nH]c3ccccc32)c1=O	Pf growth 96h inconclusive, Pf growth 48h 11.7µM
CCc1nnc(NC(=O)CSc2nnc(C(C)NC(=O)c3ccccc3)n2C)s1 (stereo not given)	none
CCOC(=O)CN1C(=O)C(Sc2n[nH]c(-c3ccc(C)cc3)n2)CCc2ccccc21 (stereo not given)	Pf growth 96h 12µM, Pf growth 48h inconclusive
COc1ccccc1NS(=O)(=O)c1ccc(C(=O)N2CC(C)OC(C)C2)cc1 (stereo not given)	Pf growth 48h inconclusive (no result: Shiga toxin inh, CHX counter, NS1 function inh)
Cc1noc(C)c1COC(=O)c1cccc(S(=O)(=O)N2CCOCC2)c1	Pf growth 48h inconclusive (no result: Shiga toxin inh, CHX counter, NS1 function inh)
